Test system: PPARalpha LBD (GAL4 fusion)
Assay: luciferase reporter transactivation, fold of solvent control; higher = stronger receptor activation
Conditions: HEK293T, exposure time: 24 h
Protocol: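 HEK293T cells were transiently transfected with a GAL4-DBD fused to the ligand-binding domain of a human nuclear receptor (PPARα, PPARγ, PPARδ, FXR, LXRα, PXR, RARα or CAR), the GAL4-(UAS)5-TK firefly luciferase reporter and a Renilla luciferase normalisation plasmid. Cells were exposed to compound for 24 h in 0.5% DMSO. Firefly/Renilla luciferase was expressed as fold of the solvent control (=1). Values are the mean of 2-3 biological replicates; receptor agonists were used as positive controls.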

Row | Structure (SMILES) | luciferase reporter transactivation (concentration: 1 µM) | luciferase reporter transactivation (concentration: 5 µM) | luciferase reporter transactivation (concentration: 10 µM) | luciferase reporter transactivation (concentration: 25 µM) | luciferase reporter transactivation (concentration: 50 µM) | luciferase reporter transactivation (concentration: 100 µM) | luciferase reporter transactivation (concentration: 250 µM) | luciferase reporter transactivation (concentration: 500 µM) | luciferase reporter transactivation (concentration: 2.5 µM)
1 | O=C(O)C(F)(F)C(F)(F)F [perfluoropropanoic acid] | 1.08 | 1.01 | 1.07 | 1.03 | 1.12 | 1.78 | 1.42 | 1.98 | –
2 | NS(=O)(=O)C(F)(F)C(F)(F)C(F)(F)C(F)(F)C(F)(F)C(F)(F)C(F)(F)C(F)(F)F [perfluorooctane sulfonamide] | 0.788 | 0.904 | 0.796 | – | – | 1.2 | – | – | 0.548
